The values that follow come from PubChem BioAssay (NCATS).

Records with an inconclusive call do not appear. Calls of active or inactive are those of the source. The call rests on the fitted dose curve; in most records, active means well fitted inhibition curve with a large enough effect; inconclusive means small, poorly fitted or top-dose-only effect; inactive means flat fitted curve, though single readings scatter.
Potency means the concentration at half of the fitted maximal effect.

This assay deals with DFO2036. The experiment in a line: qHTS profiling for inhibitors of Plasmodium falciparum proliferation (AID 504749). Further: nearly all actives have a fitted effect of over 60% in size.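 On activity, negative = inhibition: 0% = DMSO vehicle and full inhibition = artemisinin control.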 Particulars: P. falciparum in erythrocytes, SYBR Green DNA, 72 h; series mostly up to 28.7 µM; activity, negative = inhibition: at the top concentration. From the text: NIH National Institute of Allergy and Infectious Diseases [NIAID] NIH Chemical Genomics Center [NCGC] MLPCN Grant: None Assay Provider: Xinzhuan Su, NIAID NCGC Assay Overview: Plasmodium falciparum is a virulent malarial parasite that kills 1-2 million people worldwide each year. Transmitted by mosquitoes, the sporozoite form of the parasite enters the blood stream to infect hepatocytes, where they become merozoites that infect red blood cells (erythrocytes). Within erythrocytes, merozoites begin a […] cycle of growth and division, after which the parasite is released to infect new red blood cells. Gametocytes, which form within erythrocytes as well, circulate in the bloodstream and are ingested by the mosquito, thereby completing the life cycle. To profile malarial isolates for differential chemical responses and to identify inhibitors of malarial growth, an assay that measures P. falciparum growth and replication within erythrocytes was employed. This assay uses a DNA binding fluorescent dye (SYBR Green) to detect parasite DNA following cell lysis. Because mature erythrocytes lack DNA, only Plasmodium-derived DNA is detected.
NCGC Assay Protocol Summary: The SYBR Green viability assay was adapted from a method described previously (Plouffe et al., 2008). For screening 3 ul culture medium was dispensed into 1536 well black clear bottom plates (Aurora Biotechnologies) using a Multidrop Combi (Thermo Fisher Scientific Inc.), 23 nL compounds in DMSO were added by a pin tool (Kalypsys), and 5 ul of erythrocytes infected with P. falciparum (0.3% parasitemia, 2.5% hematocrit final concentration) were added. The plates were incubated at 37 C in a humidified incubator in 5% CO2 for 72 h, and 2 ul lysis buffer (20 mM Tris HCl, 10 mM EDTA, 0.16% saponin, 1.6% triton X, 10X SYBR Green I supplied as 10,000X […] by Invitrogen) was added to each well. The plates were mixed for 25 sec with gentle shaking and incubated overnight at room temperature in the dark. The following morning, fluorescence intensity at 485(14) nm excitation and 535(25) nm emission wavelengths was measured on an EnVision (Perkin Elmer) plate reader. Plate reads were normalized relative to the control inhibitor (0.29 uM artemisinin) and vehicle (DMSO) wells present on each plate and then corrected by an algorithm using vehicle-only control plates at the beginning and end of the compound plate stack.
For the compound `Nc1ccc(S(=O)(=O)Nc2ncccn2)cc1`, the “activity, negative = inhibition” value was 4.3% [at 12.8 µM] (inactive).

As for `CC1(C)O[C@@H]2C[C@@H]3[C@H]4C[C@@H](F)C5=CC(=O)C=C[C@]5(C)[C@@]4(F)[C@@H](O)C[C@]3(C)[C@]2(C(=O)CO)O1`, the “activity, negative = inhibition” value was 10.2% (inactive).

On to `CN1c2cc(O)c(N=NC(N)=O)cc2CC1S(=O)(=O)O` (stereo not given), for which the “activity, negative = inhibition” value was -4.45% (inactive).

For `C[C@H]1C[C@@H]2[C@@H]([C@@H](O)C[C@@]3(C)[C@H]2CC[C@]3(O)C(=O)CO)[C@@]2(C)C=CC(=O)C=C12`, the “activity, negative = inhibition” value is 4.95% [at 12.8 µM] (inactive).

For `CC=CC1=C(C(=O)O)N2C(=O)[C@H](NC(=O)[C@H](N)c3ccc(O)cc3)[C@@H]2SC1`, the “activity, negative = inhibition” value is -2.78% (inactive).

`O=C(O)CO.[NH2-].[NH2-].[Pt+2]`: the “activity, negative = inhibition” value was 13.8% (inactive).

With `Nc1ccn([C@@H]2CS[C@H](CO)O2)c(=O)n1`, the Potency result was “inactive”.

For the compound `O=c1[nH]c(=O)n(C2CCCO2)cc1F` (stereo not given), the “activity, negative = inhibition” value was 1.58% (inactive).

Consider `COC(=O)C[C@](O)(CCCC(C)(C)O)C(=O)O[C@@H]1C(OC)=C[C@]23CCCN2CCc2cc4c(cc2[C@H]13)OCO4`, for which the Potency was 0.0224 µM (active).

Regarding `CC[C@H]1CN2CCc3cc(OC)c(OC)cc3[C@H]2C[C@@H]1C[C@@H]1NCCc2cc(OC)c(OC)cc21`, the Potency is 0.316 µM (active).

For the compound `COc1cc(C(=O)NS(=O)(=O)c2ccccc2C)ccc1Cc1cn(C)c2ccc(NC(=O)OC3CCCC3)cc12`, the “activity, negative = inhibition” value is -6.72% (inactive).

Turning to `CCC1=C[C@@H]2CN(C1)Cc1c([nH]c3ccccc13)[C@@](C(=O)OC)(c1cc3c(cc1OC)N(C)[C@@H]1[C@@](O)(C(=O)OC)[C@H](OC(C)=O)[C@]4(CC)C=CCN5CC[C@]31[C@@H]54)C2`, the Potency was 2.51 µM (active).

Consider `COC(=O)C1=C(C)NC(C)=C(C(=O)OCCN2CCN(C(c3ccccc3)c3ccccc3)CC2)C1c1cccc([N+](=O)[O-])c1` (stereo not given), for which the Potency is 1.78 µM (active).

On to `Nc1ccn([C@@H]2O[C@H](CO)[C@H](O)C2(F)F)c(=O)n1`, for which the Potency is 0.282 µM (active).

On to `COc1c(N2C[C@@H]3CCCN[C@H]3C2)c(F)cc2c(=O)c(C(=O)O)cn(C3CC3)c12`, for which the “activity, negative = inhibition” value is -29.5% (inactive).
